The results in this text go back to publication PMC5540273 (PLoS ONE, 2017).

pKd: −log10 of the molar value. Bounds are passed on as bounds.

The term pKd denotes the Kd on a negative log10 scale, so that one unit is a factor of ten. Low readings indicate a high Kd, high ones a low Kd.
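Further: kd values determined as follow-up on hits from a single-replicate KINOMEscan panel screen.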

For the first assay, the system named is DYRK1B.
The compound `Nc1n[nH]c2nnc(-c3ccccc3)cc12` [SB-517389] gave a pKd of 5.15.

As for `Cc1cc(N2CCC(NS(=O)(=O)c3ccc(F)cc3)CC2)nc(Nc2cccc(C#N)c2)n1.O=C(O)C(F)(F)F` [GSK1653537], the pKd is 5.55.

`COc1ccc(Nc2nccc(N3CCC(NC(=O)c4cccc(NC(C)=O)c4)C3)n2)cc1` (stereo not drawn) [GSK1379732] showed a pKd of less than 5.00.

Regarding `CC(C)(C)OC(=O)NC1CCCN(c2cc(-c3ccc4c(N)n[nH]c4c3)nc(N)n2)C1` (stereo not drawn) [GSK2286096], the pKd was less than 5.00.

The next assay concerns EGFR.
Take `Cl.c1ccc(Cn2ccc3cc(Nc4ncnc5ccccc45)ccc32)cc1` [GW275568]: the pKd is 8.30.

`Cl.O=S(=O)(c1cccc(F)c1)c1ccc(Nc2ncnc3cc(Br)sc23)cc1Cl` [GSK306886] showed a negative-log Kd (pKd) of 7.21.

As for `Cl.Fc1ccccc1COc1ccc(Nc2ncnc3ccc(-c4nnc(C(F)(F)F)o4)cc23)cc1Cl` [GW424170], the pKd is 7.37.

Turning to `O=C(CCO)NCCn1ccc2ncnc(Nc3ccc(Oc4cccc(C(F)(F)F)c4)c(Cl)c3)c21`, the pKd is 8.64.

With `NC(=O)c1sc(-n2cnc3ccccc32)cc1OCc1ccccc1F` [GSK1024306], the pKd was 5.89.

On to `CS(=O)(=O)CCNCc1nc(-c2ccc3ncnc(Nc4ccc(OCc5cccc(F)c5)c(Cl)c4)c3c2)cs1.Cl` [GW583340], for which the pKd was 9.16. Compared with the last compound, the pKd is 3.27 log units higher.

With `COc1cc2ncnc(Nc3ccc(OCc4ccccc4Br)c(Cl)c3)c2cc1OC.Cl` [GI261590], the pKd was 8.62.

`CS(=O)(=O)CCNCc1ccc(-c2ccc3ncnc(Nc4ccc(OCc5ccccc5)c(Cl)c4)c3c2)o1.Cl` [GW574783] showed a pKd of 9.09.

Compound `COc1cc2c(Nc3cccc(NC(=O)c4ccccc4)c3)ncnc2cc1OCCCN1CCOCC1` [GSK223810] showed a pKd of 5.85.

`Fc1cccc(COc2ccc(Nc3ncnc4sc(-c5ccc[nH]5)cc34)cc2Cl)c1` [GW707818]: the pKd is 8.59.

On to `N#Cc1ccc(Oc2ccc(Nc3ncnc4cc[nH]c34)cc2Cl)cc1`, for which the pKd is 7.01.

In turn, `OCCOCCn1ccc2ncnc(Nc3ccc(Oc4cccc(Cl)c4)c(Cl)c3)c21` had a pKd of 8.07. This pKd lies 1.06 log units higher than the previous one.

On to `Oc1ccc2ncnc(Nc3ccc(OCc4ccccc4)cc3)c2c1` [GI262866], for which the pKd is 8.03. The pKd values of the last two compounds are within 0.2 log units of each other.

Turning to `Cn1ccc2ncnc(Nc3ccc(Oc4cccc(Cl)c4)c(Cl)c3)c21`, the pKd is 8.37.

Take `Cl.c1ccc(Cn2ncc3cc(Nc4ncnc5ccccc45)ccc32)cc1` [GW273749]: the pKd is 8.12.

The compound `Clc1cc(Nc2ncnc3cc[nH]c23)ccc1OCc1ccccn1` gave a pKd of 8.08.

For the compound `Fc1cccc(COc2ccc(Nc3ncnc4cc[nH]c34)cc2Cl)c1`, the pKd is 8.89.

In another assay the test system is EPHA3.
`Cl.Cn1ccc(-c2cccc(Nc3ccnc4cc(-c5nccs5)ccc34)c2)n1` [GW525701] gave a pKd of less than 5.00.

`O=c1cc(N2CCOCC2)nc2n(Cc3cccc(Cl)c3)ccn12` [GSK2296823]: the pKd is less than 5.00.

`CCn1c(-c2ccncc2)nc2cnccc21` [SB-735216] showed a pKd of less than 5.00.
